Measured values taken from ChEMBL document CHEMBL4513216, “Probing the Open Global Health Chemical Diversity Library for Multistage-Active Starting Points for Next-Generation Antimalarials” (ACS Infect Dis, 2020).
In all, about 69,000 compounds went through this assay and about 8,600 (12%) showed an effect of 50% or more. For the sample, strong results were picked, then their nearest neighbours and some compounds at random.

Tested on: Plasmodium berghei
Assay: Screen against P. berghei liver stage (PbLuc), transformed with Luciferase, at 10uM
Type: functional, HepG2
Conditions: tested at 10 uM

SMILES	INHIBITION
CCc1cc(C(=O)N2CCCC2c2nc(O)cc(CC)n2)on1 (centres undefined)	1.11%
O=C(NCCCn1cncn1)c1ccc(-c2ccco2)[nH]c1=O	56.3%
C[C@@H]1CN(S(=O)(=O)c2ccc(F)cc2F)C[C@]1(C)O	45.6%
COc1ccc2cc(CNc3c(C)nn(C(C)C)c3C)ccc2c1	62.8%
Cc1sc2nc(CCN)nc(N3CC(N4CCCCC4)C3)c2c1C	86.9%
O=C(c1ccc[nH]1)N1CCc2c(COCC3CC3)cncc2C1	14.8%
Cc1ccc(C(=O)N2C[C@@H]3CN(c4ncccn4)C[C@@H]3C2)cc1	-13.7%
Cc1ccc(-c2ncc(C(=O)N3CCC[C@H](N)C3)c(O)n2)cc1	42.2%
Cn1ccc(C(=O)Nc2cc(F)ccc2OCC2CCCO2)cc1=O (centres undefined)	15.6%
Cn1cc(CN2CCCN(C(=O)c3ccccn3)CC2)cn1	-13.35%
COc1ncc(NCc2cc(C#N)cs2)cc1C(N)=O	11.4%
Cc1csc(NC(=O)[C@@H]2C[C@H]3[C@H](CCN3S(C)(=O)=O)O2)n1	61.3%
CCCOc1ccc(Cl)cc1NC(=O)NCCC(=O)N(C)C	-5.32%
Cc1cnc(Nc2nccnc2C2CCN(C)CC2)s1	7.39%
Cc1nc(C)n(CC2CCCN(CC(=O)Nc3cc(C)on3)C2)n1 (centres undefined)	-18.945%
COC(=O)CC1CCN(C(=O)c2ccccc2-n2nnnc2C)CC1	9.57%
COc1ccc(CNC[C@H]2COCc3nc4cccnc4n32)cc1	6.55%
NC(=O)CC1CCCN(c2cncc(OCc3ccccc3)n2)C1 (centres undefined)	27.6%
CCc1noc(CN2CCN(C(=O)COC)CC2)n1	25.6%
Cc1nc2ccccc2nc1CN1CCc2c(nc(C3CC3)n2C)C1	-12.2%
CC(=O)N1CCCN(CCCc2ccccc2)CC1	15.2%
CCCc1nnc2sc(C3CCN(C4CCN(C)CC4)CC3)nn12	44.8%
Cc1nc(C)n(CC2CCCN2Cc2nc(N)c3ccccc3n2)n1 (centres undefined)	59.7%
CCN(Cc1cc(Cl)ccc1OC)Cc1cc(C)nn1C	57.9%
COc1ccc(NC(=O)CCN2CC=C(c3cnn(C)c3)CC2)cc1Cl	-37.2%
Cn1ccnc1CNc1nccc(-c2ncnn2C)n1	-29%
Cc1cnn(CCCNC(=O)NCCC(=O)Nc2ccccc2)c1	22.6%

SMILES	INHIBITION
COc1cc(N2C[C@H]3CCC[C@@H](CN(C)C4CC4)[C@H]3C2)ncn1	20.6%
CC(=O)Nn1c(C)cc(CN2CCC(c3ccncc3)CC2)c1C	28%
COC[C@H]1CN(CC2CC2)C(=O)[C@@H]2CCN(Cc3ccoc3)CC[C@H]12	11.3%
CC(C)c1nnc2n1CCN(Cc1csc(CC(=O)N(C)C)n1)C2	52%
CCCc1cc(NC2CCc3nc(C(C)C)nn3C2)n2ncnc2n1 (centres undefined)	-5.65%
O=C(c1cc(F)ccc1F)C1CCN(C(=O)c2ccco2)CC1	-98.8%
CCC(c1nc(C(C)C)nn1-c1ccncc1C)n1cccn1 (centres undefined)	57.2%
Cc1ccc(Cl)c(C)c1NC(=O)N1CCCN(Cc2ccccn2)CC1	46.3%
CC(C)[C@H](NS(C)(=O)=O)C(=O)NCc1cc(-c2ccco2)n[nH]1	23.4%
COc1c(CNC2CCC(O)CC2)c(C(C)C)nn1C (centres undefined)	-18.8%
O=C(c1cscn1)N1CCn2cnc(COCC3CC3)c2C1	-6.23%
CC(C)=CCC/C(C)=C/CN1CCN(C)C2(CCNC(=O)CC2)C1 (centres undefined)	67.5%
c1cnn(CC2CCCCN2c2ncnc3ccsc23)c1 (centres undefined)	14.75%
O=C(CCNC(=O)c1ccccc1)Nc1ccncc1	1.58%
CN(C(=O)CCN1CCCC1=O)c1cc(C#N)c2ccccc2n1	31.2%
COc1cc(NC(=O)CCn2nc(-c3cccs3)oc2=O)cc(OC)c1	-7.81%
Cc1csc(NC(=O)c2ccc(NC(=O)N3CCOCC3)cc2)n1	-37.4%
CCc1nnc(CN2CCOC(Cn3cccn3)C2)o1 (centres undefined)	-5.25%
O=C(C1CC1)N1CCCC(c2nc(O)cc(-c3ccncc3)n2)C1 (centres undefined)	47.2%
CCOCC(=O)N1CCC2(CC1)COCCN2CCOC	12.1%
Cc1ccn(-c2ccccc2NCc2ncc[nH]2)n1	7.9%
CC(C)c1nccn1-c1nccnc1C1CCCN1Cc1ccccc1 (centres undefined)	28.5%
Cc1cc(-n2cccn2)ccc1CN1CCOCC(CN(C)C)C1 (centres undefined)	62.2%
CNc1ncc(CN2CCC(CCc3ccccc3)CC2)cn1	67.5%
COCCNC(=O)c1nnn(Cc2ccccc2)c1OC	19.3%
CCCC(=O)N(C)c1cccc2ncccc12	77.8%
CN(C)c1ncccc1CNS(=O)(=O)c1ccccc1F	34.7%

SMILES	INHIBITION
CCc1nnc(N[C@H](C)c2cccc(OC)c2)o1	8.48%
c1ccc(N2CCC3(CCCN(c4ncccn4)C3)C2)nc1 (centres undefined)	-56.2%
Cc1ccc(NC(=O)C2CSCN2C(=O)c2cnccn2)cc1C (centres undefined)	23.25%
CN(C)c1ncc(NS(=O)(=O)c2ccc(OC(F)(F)F)cc2)cn1	51.6%
Cc1ccc(C2(O)CCN(C(=O)CCn3ccc(=O)[nH]c3=O)CC2)nc1	82%
O=C(c1ccccc1Cl)N1CCN(CCc2ccccn2)CC1	30%
Cn1cc(C(O)CNC(=O)c2ccc(F)cc2Cl)cn1 (centres undefined)	51.6%
Cc1nc(CN2CCCC(NCc3ccc(Cl)s3)C2)no1 (centres undefined)	26.5%
c1ccc(CN2Cc3nccn3CC(Cn3cncn3)C2)nc1 (centres undefined)	-37.9%
CCc1ncc(CN2CCC3(CCCN(CC4CCC4)C3)C2)cn1 (centres undefined)	57.5%
Cc1cc(NC2CCN(c3ccccc3)C2)n2ncnc2n1 (centres undefined)	4.94%
CN1CCN(C(=O)N2C[C@@H]3CC[C@H]2CN(Cc2ccccc2)C3)CC1	30.9%
Cc1ccccc1OCC(=O)N1CCCC(CNS(C)(=O)=O)C1 (centres undefined)	-3.8%
O=C(C1CCOCC1)N1CCO[C@@H]2[C@@H](OCc3ccncc3)CC[C@@H]21	23.6%
Cc1cc(CNC(=O)NCCC(=O)N2CCCc3ccccc32)no1	17.1%
Cc1c(NC(=O)c2ncn[nH]2)cccc1C(=O)NC(C)(C)C	59.5%
CCO[C@@H]1CN(Cc2scnc2C)[C@@H]2CCCO[C@@H]21	-6.39%
O=C(NCc1cnc2n1CCN(Cc1nccs1)C2)c1ccno1	23.1%
Cc1ncc(CNc2cnccc2CO)s1	-37.7%
CCCSc1nn(CCCN(C)C)c2nc3sc(C)c(CC)c3c(=O)n12	11.6%
Cn1cc(C(=O)N2CCCC(Cc3cncc4ccccc34)C2)cn1 (centres undefined)	3.91%
Cc1nc(COC[C@@]23CCC[C@@H]2CN(CC2CCOCC2)C3)cs1	-5.63%
N#Cc1csc(CNCCOc2ccc(Cl)cn2)c1	4.35%
CS(=O)(=O)NCc1nnc2n1CCN(Cc1cccs1)CC2	34.6%
CC(C)CC(NC(=O)c1ccco1)c1nc2cccnc2n1C (centres undefined)	48%
